Reference: PubChem BioAssay (NCATS)
Values joined by “and” are separate entries in the source; they are usually repeats but may differ in a detail not shown here. Equal values may be shown once. Inconclusive results are not listed. Active and inactive are the calls of the source. Unless noted, calls follow the shape of the dose curve; as a rule, active = well fitted curve in the direction sought with a large enough effect; inconclusive = small, poorly fitted or top-dose-only effect, or another doubt; inactive = no such curve, though single readings can be large; an effect the other way counts as inactive or inconclusive.

Assays:
[1] = Cell Viability - N2a (AID 540); details: N2a mouse neuroblastoma cell viability; activity change, negative = cytotoxicity: at 92.2 µM (top of the series);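 also: cells exposed to compound for 40 h at 37 °C; plate controls were DMSO alone for no effect and tamoxifen control for full effect; nearly all actives have a fitted effect of over 45% in size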
In short: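 Cytotoxicity was scored as loss of cellular ATP in N2a cells, a mouse neuroblastoma line. Compounds are applied in a qHTS concentration series for 40 hr at 37 °C.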

[2] = Cellular Toxicity (caspase-3) BJ (AID 658); details: Potency: caspase-3 activation;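 also: cells exposed to compound for 16 hours; 0% = DMSO basal and 100% = 10 µM staurosporine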
In short: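 qHTS, BJ fibroblasts, 1000 cells/well; 5 hr preincubation, 16 hr compound, 37 °C; Caspase-Glo 3/7 reagent, 1 hr RT; luminescence. DMSO = 0%, 10 uM staurosporine = 100%. Hill-equation AC50.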

[3] = Cellular Toxicity (caspase-3) Hek293 (AID 664); details: HEK293 caspase-3 activation, DMSO = 0%, 100 µM tamoxifen = 100%; at 92.2 µM (top of the series);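 also: cells exposed to compound for 16 h at 37 °C before readout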
In short: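 qHTS, HEK293 (human embryonic kidney), 16 h cpd exposure in complete medium. Caspase-3/7 activation = luminescence increase; normalized to DMSO/100 uM tamoxifen; Hill-fit AC50.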

[4] = Cell Viability - LYMP2-018 (AID 985);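 also: compound exposure lasted 24 hr at 37 °C; nearly all actives have a fitted effect of over 50% in size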; also: potency is read from the fitted curve at half-maximal effect;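 as to activity change, negative = cytotoxicity: plate controls were DMSO only for no effect and tetraoctylammonium bromide at 92 µM for full effect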
In short: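 Seed 2500 lymphoblastoid cells per well, incubate 5 hr at 37 C, add compound and incubate 24 hr at 37 C, add CellTiter-Glo, wait 30 min at room temperature, then read luminescence.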

[5] = biological target: Estrogen receptor (Homo sapiens) (UniProt P03372); assay: qHTS assay for small molecule agonists of estrogen receptor alpha signaling (AID 588514; calls by dose curve;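 also: 0% = vehicle only and 100% = reference agonist; nearly all actives have a fitted effect of over 70% in size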)
Chain of Estrogen receptor (Homo sapiens) (P03372 whole entry, looked up): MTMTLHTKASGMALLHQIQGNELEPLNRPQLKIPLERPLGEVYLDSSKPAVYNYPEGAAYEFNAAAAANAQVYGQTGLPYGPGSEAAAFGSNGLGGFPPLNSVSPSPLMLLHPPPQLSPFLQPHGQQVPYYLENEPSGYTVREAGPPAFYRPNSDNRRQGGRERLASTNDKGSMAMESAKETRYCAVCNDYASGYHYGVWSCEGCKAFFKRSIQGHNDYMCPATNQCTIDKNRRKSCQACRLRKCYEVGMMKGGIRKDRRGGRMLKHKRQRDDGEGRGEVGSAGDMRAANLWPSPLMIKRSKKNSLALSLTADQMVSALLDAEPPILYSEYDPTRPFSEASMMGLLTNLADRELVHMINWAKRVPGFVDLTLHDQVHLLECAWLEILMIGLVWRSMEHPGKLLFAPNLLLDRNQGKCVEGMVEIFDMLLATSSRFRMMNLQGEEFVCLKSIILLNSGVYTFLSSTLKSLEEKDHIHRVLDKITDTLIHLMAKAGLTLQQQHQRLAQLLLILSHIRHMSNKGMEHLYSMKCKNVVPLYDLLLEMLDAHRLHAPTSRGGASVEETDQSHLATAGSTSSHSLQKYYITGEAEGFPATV
In short: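 Efficacy is expressed against 20 nM 17-beta-estradiol (100%) and DMSO basal (0%); EC50 from Hill equation. Assay: beta-lactamase reporter in ER-alpha-UAS-bla HEK 293 cells, 18 h compound incubation, CCF4 detection.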

[6] = qHTS assay for cell viability of HEK293 cells (AID 743288); details: ATP luminescence (CellTiter-Glo), 18 h; max response: stronger effect = lower value; also: nearly all actives have a fitted effect of over 50% in size; also: potency is read from the fitted curve at half-maximal effect; as to max response: % is scaled to controls: 0 for no effect and ±100 for the full control effect
In short: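 Readout is luciferase-coupled ATP content (CellTiter-Glo luminescence, 30 min room temperature) as a measure of metabolically competent cells. Parental HEK293 cells were plated 5 h or more before compound addition, then treated 18 h at 37 C.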

[7] = Cellular Toxicity (caspase-3) Jurkat (AID 655); details: Jurkat caspase-3 activation, luminescence; caspase-3 activation: at 92.2 µM (top of the series), DMSO = 0%, tamoxifen = 100%;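 also: cells exposed to compound for 16 h at 37 °C before reading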
In short: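 Luminescent Caspase-Glo 3/7 read-out (20 min, room temperature) after 16 h compound treatment at 37 C of 5000 Jurkat cells per well. AC50 derived by Hill-equation fitting, scaled between DMSO basal and 100 uM tamoxifen stimulation.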

[8] = Cell Viability - LYMP2-007 (AID 979);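 also: cells exposed to compound for 24 h before reading; nearly all actives have a fitted effect of over 60% in size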; also: potency is read from the fitted curve at half-maximal effect;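 as to activity change, negative = cytotoxicity: 0% = DMSO only and the negative end = 92 µM tetraoctylammonium bromide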
In short: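 Cells are seeded at 2500 per well and rested 5 hr. Compounds are then added over a concentration series for 24 hr at 37 C. CellTiter-Glo is added for 30 min at room temperature before luminescence reading.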

[9] = Cell Viability - LYMP2-020 (AID 986);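 also: cells exposed to compound for 24 h at 37 °C; plate controls were DMSO only for no effect and tetraoctylammonium bromide at 92 µM for full effect; nearly all actives have a fitted effect of over 55% in size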
In short: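 Seed 2500 cells per well and incubate 5 hr at 37 C. Add compounds at a concentration series and incubate 24 hr at 37 C. Add CellTiter-Glo, wait 30 min at RT, read luminescence, and fit a Hill curve for AC50.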

[10] = biological target: Glucocorticoid receptor (Homo sapiens) (UniProt P04150); assay: qHTS assay for small molecule antagonists of glucocorticoid receptor signaling (AID 588533; active = well fitted inhibition curve with a large enough effect in the signal ratio, with a control signal flat, not every such curve was filed as active; the % refers to the signal ratio;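 also: cells stimulated with 2 nM dexamethasone as agonist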; also: potency is read from the fitted curve at half-maximal effect)
Chain of Glucocorticoid receptor (Homo sapiens) (P04150 whole entry, looked up, the tested form may be a part): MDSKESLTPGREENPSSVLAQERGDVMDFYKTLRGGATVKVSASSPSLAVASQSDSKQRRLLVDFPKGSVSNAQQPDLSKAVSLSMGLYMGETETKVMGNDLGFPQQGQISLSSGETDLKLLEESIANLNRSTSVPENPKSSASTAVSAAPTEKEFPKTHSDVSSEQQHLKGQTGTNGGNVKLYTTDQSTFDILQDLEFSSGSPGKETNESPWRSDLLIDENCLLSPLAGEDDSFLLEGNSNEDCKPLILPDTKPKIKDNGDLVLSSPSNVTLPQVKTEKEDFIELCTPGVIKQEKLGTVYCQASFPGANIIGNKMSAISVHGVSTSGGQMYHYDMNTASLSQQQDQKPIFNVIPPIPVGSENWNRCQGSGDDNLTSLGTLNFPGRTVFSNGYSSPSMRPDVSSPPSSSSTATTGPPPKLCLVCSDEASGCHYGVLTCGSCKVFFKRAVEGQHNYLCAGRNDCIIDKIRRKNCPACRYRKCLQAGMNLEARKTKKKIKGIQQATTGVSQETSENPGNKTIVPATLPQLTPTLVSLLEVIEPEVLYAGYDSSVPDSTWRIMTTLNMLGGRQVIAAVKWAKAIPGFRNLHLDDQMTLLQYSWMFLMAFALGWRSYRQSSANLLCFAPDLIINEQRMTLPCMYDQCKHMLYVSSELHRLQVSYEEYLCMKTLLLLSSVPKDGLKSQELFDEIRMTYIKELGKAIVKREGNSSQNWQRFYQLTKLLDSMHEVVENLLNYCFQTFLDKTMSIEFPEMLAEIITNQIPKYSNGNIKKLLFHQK
In short: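 Antagonist-mode qHTS: compound titrations added to GRE-bla HeLa cells, then dexamethasone 2 nM final; 18 h, 37 C. CCF4 FRET fluorescence normalized to dexamethasone and DMSO; IC50 from Hill fit.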

[11] = biological target: Peroxisome proliferator-activated receptor gamma (Homo sapiens) (UniProt P37231); assay: qHTS assay for small molecule agonists of peroxisome proliferator-activated receptor gamma signaling (AID 588536; active = well fitted curve in the direction sought with a large enough effect in the signal ratio, with a control signal flat, not every such curve was filed as active; the % refers to the signal ratio;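 also: 0% = DMSO basal wells and 100% = rosiglitazone at 2 µM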)
Chain of Peroxisome proliferator-activated receptor gamma (Homo sapiens) (P37231 whole entry, looked up): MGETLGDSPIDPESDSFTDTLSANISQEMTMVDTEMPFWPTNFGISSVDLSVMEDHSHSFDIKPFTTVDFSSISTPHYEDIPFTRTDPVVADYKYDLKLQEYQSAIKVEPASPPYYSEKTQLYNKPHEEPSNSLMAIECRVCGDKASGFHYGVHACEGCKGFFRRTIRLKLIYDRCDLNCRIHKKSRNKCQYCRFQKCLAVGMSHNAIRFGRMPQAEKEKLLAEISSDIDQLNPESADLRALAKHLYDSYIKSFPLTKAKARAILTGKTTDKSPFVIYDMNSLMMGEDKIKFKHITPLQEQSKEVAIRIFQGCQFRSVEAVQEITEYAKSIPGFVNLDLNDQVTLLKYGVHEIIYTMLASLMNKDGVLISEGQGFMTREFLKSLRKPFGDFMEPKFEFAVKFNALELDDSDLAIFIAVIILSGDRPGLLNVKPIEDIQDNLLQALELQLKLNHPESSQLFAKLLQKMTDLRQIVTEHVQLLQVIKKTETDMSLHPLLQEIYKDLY
In short: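 Using GeneBLAzer HEK293 cells, response was quantified by CCF4 fluorescence and normalized between basal DMSO (0%) and rosiglitazone 2 uM (100%); curves yielded half-maximal stimulation concentration and efficacy.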

[12] = MultiTox-Fluor Cytotoxicity Assay - LYMP1-001 - Live Cells (AID 947);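 also: 0% = DMSO only and full inhibition = tetraoctylammonium bromide control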
[13] = Cell Viability - LYMP2-017 (AID 972);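 also: cells exposed to compound for 24 hours at 37 °C; nearly all actives have a fitted effect of over 55% in size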; also: potency is read from the fitted curve at half-maximal effect; as to activity change, negative = cytotoxicity: % is scaled to controls: 0 for no effect and ±100 for the full control effect
In short: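 Cytotoxicity is scored as a concentration-dependent drop in cellular ATP in a human lymphoblastoid line after 24 hr treatment at 37 C. Values are AC50s from Hill-equation modelling.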

[14] = biological target: Bile acid receptor (Homo sapiens) (UniProt Q96RI1); assay: qHTS assay for small molecule antagonists of farnesoid X receptor signaling (AID 588526; calls by dose curve; also: % is scaled to controls: 0 for no effect and ±100 for the full control effect)
Chain of Bile acid receptor (Homo sapiens) (Q96RI1 whole entry, looked up): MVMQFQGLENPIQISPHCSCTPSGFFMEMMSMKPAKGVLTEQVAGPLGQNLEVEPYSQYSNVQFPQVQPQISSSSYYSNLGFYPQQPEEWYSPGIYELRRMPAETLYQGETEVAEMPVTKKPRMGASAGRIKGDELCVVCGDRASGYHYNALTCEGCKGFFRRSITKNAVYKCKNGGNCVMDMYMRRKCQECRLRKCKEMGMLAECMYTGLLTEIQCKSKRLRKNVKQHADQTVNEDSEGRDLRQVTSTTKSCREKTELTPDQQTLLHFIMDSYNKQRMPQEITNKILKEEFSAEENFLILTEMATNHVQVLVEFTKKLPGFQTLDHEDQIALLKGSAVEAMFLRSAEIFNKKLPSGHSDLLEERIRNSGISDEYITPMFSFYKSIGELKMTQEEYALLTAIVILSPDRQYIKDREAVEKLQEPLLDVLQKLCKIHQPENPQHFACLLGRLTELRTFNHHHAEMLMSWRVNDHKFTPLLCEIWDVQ
In short: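 Antagonist mode: titrated compounds tested against chenodeoxycholic acid stimulation (normalized to 50 uM CDCA and DMSO) in GeneBLAzer HEK293T cells for 16 h. Beta-lactamase read by CCF4 fluorescence; IC50 from Hill fits.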

[15] = qHTS assay for small molecule antagonists of peroxisome proliferator-activated receptor delta signaling (AID 588535); details: HEK293T PPARd-UAS-bla, beta-lactamase FRET ratio, 18 h; 460 nm channel;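 also: cells co-treated with a PPAR-delta agonist as stimulator during compound exposure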
In short: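 Fluorescence from CCF4-loaded GeneBLAzer PPAR-delta-UAS-bla HEK293T cells (2 hrs RT loading) quantified reporter inhibition after an 18 hr, 37 C compound exposure across a titration.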

[16] = Cell Viability - H-4-II-E (AID 543);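 also: cells exposed to compound for 40 hours; % is scaled to controls: 0 for no effect and ±100 for the full control effect; nearly all actives have a fitted effect of over 35% in size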
In short: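 Cells seeded at 1500 per well and rested 5 hr; compounds added; 40 hr incubation at 37 °C; CellTiter-Glo added, 20 min at room temperature; luminescence read. Hill-equation fits gave AC50.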

[17] = biological target: Retinoic acid receptor RXR-alpha (Homo sapiens) (UniProt P19793); assay: qHTS assay for small molecule agonists of retinoid X receptor alpha signaling (AID 588544; calls by dose curve;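 also: 0% = DMSO basal wells and 100% = reference agonist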)
Chain of Retinoic acid receptor RXR-alpha (Homo sapiens) (P19793 whole entry, looked up): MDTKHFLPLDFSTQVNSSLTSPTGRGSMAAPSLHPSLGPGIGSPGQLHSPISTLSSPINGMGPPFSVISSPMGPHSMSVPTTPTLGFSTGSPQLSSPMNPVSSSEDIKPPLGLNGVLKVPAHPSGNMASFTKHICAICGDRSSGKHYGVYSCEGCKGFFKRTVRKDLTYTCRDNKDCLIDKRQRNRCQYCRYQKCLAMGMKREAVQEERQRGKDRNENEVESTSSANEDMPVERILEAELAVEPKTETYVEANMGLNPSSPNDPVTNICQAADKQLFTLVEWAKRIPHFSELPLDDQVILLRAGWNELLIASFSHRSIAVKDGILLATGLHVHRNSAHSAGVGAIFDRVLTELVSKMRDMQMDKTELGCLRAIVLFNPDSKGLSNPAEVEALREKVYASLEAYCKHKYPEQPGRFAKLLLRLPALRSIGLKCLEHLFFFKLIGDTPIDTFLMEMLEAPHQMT

[18] = biological target: Peroxisome proliferator-activated receptor gamma (Homo sapiens) (UniProt P37231); assay: qHTS assay for small molecule antagonists of peroxisome proliferator-activated receptor gamma signaling (AID 588537; active = well fitted inhibition curve with a large enough effect in the signal ratio, with a control signal flat, not every such curve was filed as active; the % refers to the signal ratio;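 also: reporter cells co-stimulated with 50 nM rosiglitazone agonist during compound treatment; % of control where 0% means no effect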)
In short: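 Fluorescence at 460 and 530 nm (405 nm excitation) reported beta-lactamase cleavage of CCF4 after 2 h room-temperature loading. HEK293 reporter cells in 1% charcoal/dextran-treated FBS had received compound and rosiglitazone for 16 h.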

[19] = biological target: Glucocorticoid receptor (Homo sapiens) (UniProt P04150); assay: GR-GFP Redistribution (AID 450;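 active = compounds whose dose series gives a full or clear partial fitted curve of increased nuclear translocation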; also: potency is read from the fitted curve at half-maximal effect); details: U2OS GR-GFP nuclear translocation, laser cytometry, 2 h
[20] = biological target: Glucocorticoid receptor (Homo sapiens) (UniProt P04150); assay: GR-EFC Redistribution (AID 451; calls by dose curve; also: potency is read from the fitted curve at half-maximal effect); details: CHO-K1 GR-EFC translocation, beta-gal luminescence, 2 h
In short: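 CHO-K1 cells expressing nuclear EA and GR-ED fragments of b-gal; compounds titrated up to 46 uM final, 2 h at 37 C. GR nuclear translocation read as complemented b-gal luminescence after 1 h RT detection.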

Oc1ccc(O)c2c(O)cccc12
active: Potency [4] 50.1 µM
inactive: activity change, negative = cytotoxicity [1] -30.1% | Potency [2] | caspase-3 activation [3] 18% | Potency [5] | max response [6] -5%

CCOc1ccc2nc(N)sc2c1
inactive: activity change, negative = cytotoxicity [1] -2.03% | Potency [7] | Potency [2] | caspase-3 activation [3] 2.81% | Potency [8] | Potency [4] | Potency [9] | Potency [5] | Potency [10] | outcome [11] | max response [6] -4.83%

O=C(OCC1CO1)C1CCCCC1C(=O)OCC1CO1 (configuration not stated)
inactive: activity change, negative = cytotoxicity [1] 2.77% | Potency [2] | Potency [12] | Potency [10] | max response [6] -26.2%
active: Potency [8] 50.1 µM | Potency [4] 39.8 µM

O=C(O)c1ccc([N+](=O)[O-])cc1
active: caspase-3 activation [7] 85.2%
8.52%: max response [15]
inactive: activity change, negative = cytotoxicity [1] 9.32% | caspase-3 activation [3] 10.3% | Potency [12] | Potency [13] | Potency [8] | Potency [9] | Potency [14] | Potency [10] | max response [6] -3.6% and -1.43%

Clc1nc2ccccc2nc1Cl
inactive: activity change, negative = cytotoxicity [1] -7.43% | Potency [16] | caspase-3 activation [3] 15.8% | Potency [4] | Potency [5] | Potency [10] | max response [6] -15.1%

O=[N+]([O-])c1cc(N(CCO)CCO)ccc1NCCO
inactive: Potency [7] | Potency [2] | caspase-3 activation [3] -3.81% | Potency [12] | Potency [9] | Potency [5]
25% and 8.06%: max response [15]

O=[N+]([O-])c1cc(Cl)c(Cl)c(Cl)c1Cl
8.11%: max response [15]
inactive: Potency [2] | caspase-3 activation [3] 2.6% | max response [6] -2.48%

C/C=C1/C(=O)C[C@H]2[C@@H]3CCC4=CC(=O)CC[C@]4(C)[C@H]3CC[C@]12C
active: Potency [13] 50.1 µM | Potency [8] 39.8 µM | Potency [4] 50.1 µM
inactive: Potency [2]

C=C(C#N)C(=O)OCC
-32.1%: max response [15]
inactive: activity change, negative = cytotoxicity [1] -3.66% | Potency [7] | caspase-3 activation [3] -3.19% | Potency [12] | Potency [13] | Potency [10] | outcome [11] | Potency [17] | max response [6] -12.8%

Nc1ccc(-c2ccc(N)c(O)c2)cc1O
inactive: Potency [2] | caspase-3 activation [3] 0.00867% | Potency [9]

O=CC(=O)c1ccccc1
inactive: activity change, negative = cytotoxicity [1] 5.07% | Potency [16] | Potency [12] | Potency [5] | Potency [10] | outcome [11] | Potency [17] | max response [6] -4.94%
7.18%: max response [15]

Nc1ccc(N=Nc2ccccc2)c(N)c1
inactive: Potency [7] | Potency [2] | caspase-3 activation [3] -11.8% | Potency [12] | Potency [13] | Potency [8] | Potency [4] | Potency [9] | Potency [5] | Potency [10] | outcome [11] | Potency [18] | Potency [17]

C[C@@H]1CC2(OC(O)[C@]3(C)O[C@H]23)O[C@H]2C[C@@]3(C)[C@@H]4CC[C@H]5C(C)(C)C(O[C@@H]6OC[C@@H](O)[C@H](O)[C@H]6O)CC[C@@]56C[C@@]46CC[C@]3(C)[C@@H]12 (some centres not stated)
active: Potency [6] 44.7 µM
inactive: Potency [13] | Potency [8]

CC[C@@H](CO)Nc1nc(NCc2ccccc2)c2ncn(C(C)C)c2n1
inactive: Potency [19] > 46 µM | Potency [20] > 46 µM

C[C@@H](N)[C@@H](C)Cc1ccccc1
inactive: Potency [19] > 46 µM | Potency [20] > 9.22 µM

CO[C@@H](NC(N)=O)C(=O)O
inactive: Potency [19] > 46 µM | Potency [20] > 9.22 µM

O=C(O)c1cc(N=Nc2ccc([N+](=O)[O-])cc2)ccc1O
inactive: Potency [19] > 46 µM | Potency [20] > 9.22 µM | Potency [16] | Potency [2] | caspase-3 activation [3] -10.9% | Potency [12] | Potency [13] | Potency [8] | Potency [4] | max response [6] 6.02%
active: Potency [10] 10 µM

NS(=O)(=O)c1cc2c(cc1Cl)N[C@H](Cc1ccccc1)NS2(=O)=O
inactive: Potency [19] > 46 µM | Potency [20] > 9.22 µM

CC(C)(C)NC[C@@H](O)c1ccc(O)c(CO)n1
inactive: Potency [19] > 46 µM | Potency [20] > 9.22 µM

COc1cccc(Cn2c(=O)c(C)nc3cnc(Oc4cccc(Cl)c4)nc32)c1
inactive: Potency [19] > 9.22 µM | Potency [20] > 46 µM

O=[N+]([O-])c1ccccc1N=Nc1c(O)[nH]c2ccc(S(=O)(=O)O)cc12
inactive: Potency [19] > 46 µM | Potency [20] > 9.22 µM

O=C(O)c1ccc(NS(=O)(=O)Cc2ccccc2)cc1
inactive: Potency [19] > 46 µM | Potency [20] > 9.22 µM

O=C(O)c1ccc(C(=O)c2ccccc2C(=O)O)cc1C(=O)O
inactive: Potency [19] > 46 µM | Potency [20] > 9.22 µM

CC(C)c1ccc(/C=C2\C=C(c3ccc4ccccc4c3)OC2=O)cc1
inactive: Potency [19] > 46 µM | Potency [20] > 9.22 µM

COc1ccc(CNc2ncnc3ccc(-c4ccccc4C#N)cc23)c(OC)c1
inactive: Potency [19] > 46 µM | Potency [20] > 46 µM

CN(C)[C@H]1C(=O)C(C(=O)NCN2CCCC2)=C(O)[C@]2(O)C(=O)C3=C(O)c4c(O)cccc4[C@](C)(O)[C@H]3C[C@H]12
inactive: Potency [19] > 46 µM | Potency [20] > 9.22 µM

Cc1nc2cnc(OCc3ccccc3)nc2n(Cc2ccc(F)cc2)c1=O
inactive: Potency [19] > 9.22 µM | Potency [20] > 46 µM

CN(N=O)c1ccc(/C=C\c2ccnc3ccccc23)cc1
inactive: Potency [19] > 46 µM | Potency [20] > 9.22 µM

CN(C)CCCn1c2ccccc2c2cnccc21
inactive: Potency [19] > 46 µM | Potency [20] > 9.22 µM

Cc1cn([C@H]2C[C@H](N=[N+]=[N-])[C@H](CO)O2)c(=O)[nH]c1=O
inactive: Potency [19] > 46 µM | Potency [20] > 46 µM and > 9.22 µM

OCCCN=C1CCCCC1
inactive: Potency [19] > 46 µM | Potency [20] > 9.22 µM

NC(Cc1ccccc1)=NCC(=O)O
inactive: Potency [19] > 46 µM | Potency [20] > 9.22 µM

O=C(O)c1ccc(Nc2ccnc3cc(Cl)ccc23)cc1O
inactive: Potency [19] > 46 µM | Potency [20] > 9.22 µM

CS[C@@H](CC(=O)O)C(=O)O
inactive: Potency [19] > 46 µM | Potency [20] > 9.22 µM

O=C(O)[C@@H](S)[C@H](S)C(=O)O
inactive: Potency [19] > 46 µM | Potency [20] > 9.22 µM

O=[N+]([O-])c1ccc2ncccc2c1CCc1c([N+](=O)[O-])ccc2ncccc12
inactive: Potency [19] > 46 µM | Potency [20] > 9.22 µM

C[C@]12CC[C@H]3c4ccc(O)cc4CC[C@@H]3[C@H]1CC[C@@H]2OC(=O)CCC1CCCC1
inactive: Potency [19] > 46 µM | Potency [20] > 9.22 µM
